The list is not random: actives were taken first. Their share in the collection is about 2.6%.
Cruzain Triton: cruzain (T. cruzi) inhibition with detergent | P25779 | Potency, µM, for the others: max response, negative = inhibition, hits mostly inhibitors | purified cruzain, Z-FR-AMC fluorescence, 0.01% Triton | hit rate 0.43% among 200,000;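 further: plate controls were neutral wells for no effect and buffer without enzyme for full effect; nearly all actives have a fitted effect of over 40% in size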
Target sequence (P25779 123-467 limits assumed): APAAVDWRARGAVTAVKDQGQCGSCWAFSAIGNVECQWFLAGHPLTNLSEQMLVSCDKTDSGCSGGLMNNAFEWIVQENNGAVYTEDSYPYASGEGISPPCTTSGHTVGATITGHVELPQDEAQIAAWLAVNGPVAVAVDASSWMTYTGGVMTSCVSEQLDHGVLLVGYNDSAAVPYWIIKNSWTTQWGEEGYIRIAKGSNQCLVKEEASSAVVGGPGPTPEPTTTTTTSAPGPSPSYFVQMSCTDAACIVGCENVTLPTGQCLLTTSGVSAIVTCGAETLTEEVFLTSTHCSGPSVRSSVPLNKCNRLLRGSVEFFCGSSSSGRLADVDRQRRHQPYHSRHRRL
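Cruzain (1.5 nM) preincubated 15 min at RT with compound in 100 mM sodium acetate pH 5.5, 5 mM DTT, 0.01% Triton X-100. Reaction started with 2 uM Z-FR-AMC; AMC fluorescence (ex 360/em 450 nm) change over 60 s gave rate.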
Cruzain noTriton: blocks cruzain activity in detergent-free assay; purified cruzain, Z-FR-AMC fluorescence, no detergent; Potency, µM, without a hit: max response, negative = inhibition, most hits filed as inhibitors; hit rate 2.3% among 200,000; AID 1476;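 further: plate controls were enzyme without inhibitor for no effect and buffer without enzyme for full effect; nearly all actives have a fitted effect of over 40% in size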
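Purified cruzain at 1.5 nM, pre-incubated 15 min with compound at room temperature in 100 mM sodium acetate pH 5.5, 5 mM DTT, 0.00005% Triton X-100. Reaction started with 2 uM Z-FR-AMC; AMC fluorescence increase over 60 s gives rate.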
Numbers without * were called inactive; u = inconclusive. The call rests on the fitted dose curve; in most records, active means well fitted curve in the direction sought with a large enough effect; inconclusive means small, poorly fitted or top-dose-only effect, or another doubt; inactive means no such curve, though single readings can be large; an effect the other way counts as inactive or inconclusive. Potency means the concentration at half of the fitted maximal effect.

SMILES	Cruzain Triton	Cruzain noTriton
CCc1cc2ccccc2nc1SCC(=O)Nc1cc(C)on1	1.3%	-7.9%
O=C(NC1CCCCCC1)C1c2ccccc2C(=O)N1Cc1ccc(F)cc1 (stereo unspecified)	3.5%	-13.4%
COc1ccc(Cn2c(CCC(=O)Nc3ccc(Br)c(C)c3)nc3cccnc32)cc1	-2.4%	-2.2%
N#Cc1c(/N=C/c2ccccc2)oc(-c2ccccc2)c1-c1ccccc1	-8.0%	31.6µM*
COc1cc(NC(=O)N2CCC3(CC2)Nc2cc(F)ccc2-n2cccc23)cc(OC)c1OC	-7.0%	u
Cl/C(=C\n1cncn1)c1ccc(Cl)cc1Cl	-1.3%	6.9%
O=C(Nc1nnc(C2CC2)s1)c1cc2c(s1)CCCCCC2	6.1%	6.31µM*
COc1cccc(-c2nnc3n2N=C(c2cccc(Br)c2)CS3)c1	3.5%	7.94µM*
COc1ccc(N2C(=O)CC(S/C(N)=N/N=C/c3ccnc4ccccc34)C2=O)cc1 (stereo unspecified)	25.1µM*	10µM*
CCC(C)C(NC)C(=O)O (stereo unspecified)	2.4%	1.3%
C=CCOC(=O)/C(=C/c1ccco1)NC(=O)/C=C/c1ccccc1	28.2µM*	-28.1%
Cc1cccc2cc(CN(Cc3cccs3)C(=S)NCC3CCCO3)c(=O)[nH]c12 (stereo unspecified)	-8.3%	3.1%
COCCn1c(=O)cnc2cnc(Nc3ccccc3)nc21	-6.6%	-9.4%
CCN(CC)S(=O)(=O)c1ccc(NC(=O)[C@H](CCSC)N2Cc3ccccc3C2=O)cc1	-0.7%	11.8%
N#C/C(=C\c1ccc(-c2cccc(Cl)c2)o1)C(=O)Nc1cccc(C(F)(F)F)c1	2.9%	-10.3%
O=C(NC(=S)Nc1ccccc1N1CCCC1)c1ccc(-c2cccc([N+](=O)[O-])c2)o1	-9.9%	5.01µM*
CCOC(=O)c1cccc(NC(=O)CCc2c(C)nc3c4cccnc4nn3c2C)c1	-2.0%	7.5%
COc1ccccc1C(=O)c1c(N)c(-c2nc(-c3ccccc3)cs2)c2ccccn12	-5.0%	10µM*
COc1ccccc1[C@@H]1C(c2ccccc2)=NN(c2ccccc2)[C@H]1C(=O)N1CCOC1=O	-4.7%	u
Cc1ccc(CNC(=O)c2cc3c(s2)-c2ccccc2SC3)cc1	-9.2%	u
CCCSc1nnc2c(n1)OC(c1cccs1)Nc1ccc(Br)cc1-2 (stereo unspecified)	-4.2%	0.0%
COc1cc(Cl)c(C)cc1NC(=O)c1cc(S(=O)(=O)N2CCCC2)ccc1F	0.7%	-11.6%
O=C(Nc1ccc(F)cc1)NC1CCCCC1	5.0%	0.4%
COc1ccc(/C=C2/SC(=O)N(CC(O)Cn3c4ccccc4c4ccccc43)C2=O)cc1 (stereo unspecified)	-4.5%	10µM*
Cc1nn(-c2ccccc2)c(Cl)c1/C=N/Nc1ccc(Cl)c(C(=O)O)c1	-10.0%	-5.3%
SMILES	Cruzain Triton	Cruzain noTriton
O=C1c2[nH]nc(-c3ccc(Br)cc3)c2C(c2cccc(O)c2)N1c1ccc(Cl)cc1 (stereo unspecified)	-5.1%	u
CCc1ccc2c(CN3CCc4ccccc43)cc(=O)oc2c1	-3.7%	31.6µM*
O=c1cc(N2CCN(c3ccccc3F)CC2)[nH]c(=O)n1-c1ccc(Br)cc1	-1.5%	25.1µM*
CCc1ccc(S(=O)(=O)c2nnn3c2nc(N2CCN(c4ccccc4)CC2)c2cc(Cl)ccc23)cc1	1.3%	16.2%
Cc1ccc2nc(-c3ccncc3)c(Nc3ccc(C(C)C)cc3)n2c1	-1.2%	3.6%
CCN(CC)c1ccc(/C=N/N(c2ccccc2)c2ccccc2)c(O)c1	-4.4%	u
COCCOc1cc(NC(=O)c2sccc2Oc2ccc([N+](=O)[O-])cc2F)c(Cl)cc1Cl	1.0%	15.8µM*
Oc1ccc2ccccc2c1/C=C\c1ccc2c(Br)cc(Br)c(O)c2n1	1.3%	3.16µM*
COc1cccc(-c2cc3nc(-c4ccccc4)cc(N4CCC5(CC4)OCCO5)n3n2)c1	28.2µM*	-14.4%
COc1ccccc1C(=O)Nc1cc(-c2ccc(C)cc2)no1	-11.4%	3.8%
CCCCOc1ccc(NC(=O)C(=O)NCCC2=CCCCC2)cc1	2.9%	10µM*
Cc1cc(C)n(-c2nnc(Nc3ccc(C)c(Cl)c3)c3ccccc23)n1	-12.2%	-8.0%
CN(Cc1ccccc1)c1ccc(-c2nc(-c3ccncc3)no2)cc1[N+](=O)[O-]	-2.5%	11.2%
CC(C)c1ccc(Nc2cc(C(=O)NCc3cccs3)c3ccccc3n2)cc1	-2.9%	10µM*
CCOc1ccccc1NC(=O)Cn1c(=O)n(CCCCC(=O)NCCCOC)c(=O)c2ccccc21	-9.1%	-12.3%
Cc1ccc(Cc2nc3ccccc3nc2SCC(=O)N2CCCc3ccccc32)cc1	-1.3%	-8.5%
COc1ncc2ncc(=O)n(C3CC3)c2n1	-7.6%	-6.1%
COC(=O)CCC(=O)NC(=S)Nc1sc(C)c(C)c1C(N)=O	-0.8%	u
CCOc1ccc(CN2C(=O)c3ccccc3Sc3ccc(C(=O)N4CCN(C)CC4)cc32)cc1	-0.8%	-0.6%
CCOc1ccc(C2C(C#N)=C(N)N(c3sc4c(c3C#N)CCCC4)C3=C2C(=O)CCC3)cc1 (stereo unspecified)	-3.4%	-5.8%
CC/C=C1/OC(=O)c2ccccc21	5.9%	0.3%
C/C(=N/NC(=O)c1ccc(C)s1)c1cccc(NC(=O)COc2ccc(Cl)cc2Cl)c1	-1.2%	12.6µM*
COc1cc(/C=C/c2nc(C#N)c(N3CCC(C)CC3)o2)cc(OC)c1OC	8.2%	u
Cc1ccc(C(=O)Nc2ccc(C(=O)/C=C/c3cccs3)cc2)cc1	8.7%	25.1µM*
O=C(CC1S/C(=N/N=C/C=C/c2ccccc2)NC1=O)Nc1ccc(Cl)c(Cl)c1 (stereo unspecified)	-0.9%	6.31µM*
SMILES	Cruzain Triton	Cruzain noTriton
c1ccc(-c2ccc(N3CC4(CCNCC4)C3)cc2)cc1	0.9%	u
CC(=O)c1ccc(NC(=O)c2cc3c(=O)oc4ccc(C)cc4c3s2)cc1	0.5%	9.4%
COc1ccc(NC(=O)C2CCCN(S(=O)(=O)c3ccc(Cl)cc3)C2)cc1 (stereo unspecified)	0.5%	-0.5%
Cc1c(NS(=O)(=O)c2ccc3c(c2)OCCO3)cccc1-c1nc2cccnc2s1	-1.2%	15.8µM*
Cc1ccc(Nc2sc(C(=O)c3ccccc3)c(N)c2S(=O)(=O)c2ccccc2)cc1Cl	-5.0%	3.98µM*
COC(=O)CSc1nnc2n(-c3ccccc3)c(=O)c3c4c(sc3n12)COC(C(C)C)C4 (stereo unspecified)	-0.2%	-8.9%
CCN(C(=O)CSc1nc2cc(C(=O)OC)ccc2c(=O)n1Cc1ccco1)c1cccc(C)c1	-1.4%	1.4%
CCNC(=S)N/N=C/c1cn(Cc2ccccc2F)c2ccccc12	-1.6%	u
CCOC(=O)c1sc(NC(=O)/C=C/c2ccccc2)nc1C	-1.1%	25.1µM*
CC(C)(C)c1ccc(C(=O)Nc2nnc(Cc3c[nH]c4ccccc34)s2)cc1	5.5%	u
COc1ccc(CC(N)C(=O)N[C@H]2[C@@H](O)[C@H](n3cnc4c(N(C)C)ncnc43)O[C@@H]2CO)cc1 (stereo partly specified)	-2.2%	-2.1%
COc1ccc(NC(=O)CCN2CCN(CCO)CC2)c(OC)c1	-2.1%	-7.5%
O=C(OCC1OC(OC(=O)c2cc(O)c(O)c(OC(=O)c3cc(O)c(O)c(O)c3)c2)[C@@H](OC(=O)c2cc(O)c(O)c(OC(=O)c3cc(O)c(O)c(O)c3)c2)C(OC(=O)c2cc(O)c(O)c(OC(=O)c3cc(O)c(O)c(O)c3)c2)C1OC(=O)c1cc(O)c(O)c(OC(=O)c2cc(O)c(O)c(O)c2)c1)c1cc(O)c(O)c(OC(=O)c2cc(O)c(O)c(O)c2)c1 (stereo partly specified)	15.8µM*	7.94µM*
CC(C)c1cc(C(N)=O)c(NC(=O)c2cccc(COc3ccc(Cl)cc3)c2)s1	-2.8%	20µM*
CCOC(=O)CSc1nc2cc(OCC)ccc2cc1C#N	-9.0%	-16.2%

Compound activity: PubChem, National Center for Advancing Translational Sciences (NCATS)
